Sampled rows, rich in hits. Any-hit rate of the full collection: about 11%.
JMJD2A Tudor inh – qHTS Assay for Inhibitors of JMJD2A-Tudor Domain; Lysine-specific demethylase 4A (Homo sapiens), O75164; AlphaScreen JMJD2A-Tudor / H3K4me3 peptide binding; Potency, µM (highest dose often 114 µM), hits mostly inhibitors; 390,000 tested, 4.4% active; AID 504339, 2011; further: nearly all actives have a fitted effect of over 50% in size
HP1b chromo inh – HTS for Inhibitors of HP1-beta Chromodomain Interactions with Methylated Histone Tails; AlphaScreen HP1-beta / biotin-H3K9me3 peptide binding; Potency, µM (titrated, usually from 114 µM), usual class: inhibitors; 390,000 tested, 0.56% active; AID 540317, 2011; further: nearly all actives have a fitted effect of over 70% in size
Target sequence (P83916 whole entry, looked up): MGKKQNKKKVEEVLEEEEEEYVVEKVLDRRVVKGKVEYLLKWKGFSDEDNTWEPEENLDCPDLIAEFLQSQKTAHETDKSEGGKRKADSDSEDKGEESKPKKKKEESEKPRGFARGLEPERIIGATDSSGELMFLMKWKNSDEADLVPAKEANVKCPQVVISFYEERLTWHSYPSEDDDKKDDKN
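HP1-beta protein (50 nM final) preincubated 30 min at room temperature with biotinylated H3(1-18)K9me3 peptide (50 nM) in PBS pH 7.4, 0.01% Tween-20, then compound added for 30 min. AlphaScreen streptavidin donor/nickel chelate acceptor beads (10 ug/mL final), 30 min dark, luminescence read.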
G9a inh – qHTS Assay for Inhibitors of Histone Lysine Methyltransferase G9a; Histone-lysine N-methyltransferase EHMT2 (Homo sapiens), Q96KQ7; G9a H3K9 monomethylation, AlphaScreen, 2 h; Potency, µM (highest dose often 102 µM), usual class: inhibitors; 350,000 tested, 8.8% active; further: nearly all actives have a fitted effect of over 75% in size
Target sequence (Q96KQ7 913-1193 limits assumed): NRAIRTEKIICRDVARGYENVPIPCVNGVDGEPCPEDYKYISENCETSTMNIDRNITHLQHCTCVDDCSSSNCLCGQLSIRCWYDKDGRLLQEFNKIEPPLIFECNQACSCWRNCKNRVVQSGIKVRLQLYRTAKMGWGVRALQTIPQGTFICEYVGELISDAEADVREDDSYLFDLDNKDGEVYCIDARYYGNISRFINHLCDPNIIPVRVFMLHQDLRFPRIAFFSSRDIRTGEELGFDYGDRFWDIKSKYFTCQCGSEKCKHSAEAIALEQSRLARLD
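AlphaScreen read-out: biotin-H3K9 peptide (500 nM) methylation by 20 nM enzyme with 20 uM SAM, 2 h at room temperature after 15 min compound preincubation; anti-monomethyl H3K9 antibody plus donor/acceptor beads, 10 min dark.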
BAZ2B inh – qHTS Assay for Inhibitors of BAZ2B. AlphaScreen BAZ2B-H3K14Ac peptide displacement. Bromodomain adjacent to zinc finger domain protein 2B (Homo sapiens), Q9UIF8. AID 504333, 2011. Potency, µM (doses to about 114 µM), usual class: inhibitors. 360,000 tested, 4.4% active; further: nearly all actives have a fitted effect of over 60% in size
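AlphaScreen displacement of biotin-H3(5-23)K14Ac peptide (50 nM final) from BAZ2B (50 nM final) in PBS pH 7.4, 0.01% Tween-20; complex preformed 30 min RT, then compounds (top 110 uM) 30 min RT, beads 20 min dark.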
L3MBTL1 inh – qHTS Assay for the Inhibitors of L3MBTL1; Lethal(3)malignant brain tumor-like protein 1 (Homo sapiens), Q9Y468; AlphaScreen L3MBTL1–H3K9me1 peptide binding; Potency, µM (top dose mostly 57.1 µM), actives largely listed as inhibitors; 230,000 tested, 0.66% active; AID 485360, 2010; further: nearly all actives have a fitted effect of over 60% in size
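L3MBTL1 50 nM + b-AHA-H3(1-15)K9me1 75 nM, 30 min RT; compound added, 30 min RT; streptavidin donor/Ni-chelate acceptor beads 10 ug/mL each final, 30 min RT dark; AlphaScreen read.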
Numbers stand for hits; – = inactive; ? = inconclusive; · = no result given; [ ] = remark or other dose. The call rests on the fitted dose curve; in most records, active means well fitted inhibition curve with a large enough effect; inconclusive means small, poorly fitted or top-dose-only effect; inactive means no such curve, though single readings can be large or run the other way.

SMILES	JMJD2A Tudor inh	HP1b chromo inh	G9a inh	BAZ2B inh	L3MBTL1 inh
Cc1cc2ccccn2c1C(=O)c1ccc(F)cc1	–	–	–	–	·
COc1ccc(N2CCN(CCCNC(=O)CC3Oc4ccc(C)cc4NC3=O)CC2)cc1 (centres undefined)	?	–	35µM	?	–
Fc1ccc(-n2ncc3c(N4CCC(Cc5ccccc5)CC4)ncnc32)cc1	–	–	–	–	·
CC1=C(C(=O)Nc2ccc(C)cc2C)C(CC(C)C)n2nc(SCc3ccccc3C)nc2N1 (centres undefined)	–	–	–	–	·
COc1cccc(CNc2ccccc2O)c1OCc1ccccc1F	44.7µM	44.7µM	35.5µM	31.6µM	?
C=CCC1Cc2c(Br)cccc2C(CC=C)N1 (centres undefined)	–	–	?	–	–
Cc1nnc2ccc(-c3ccc(NC(=O)c4ccco4)cc3)nn12	–	–	35µM	–	·
O=C(O)CN1C(=O)SC(Nc2ccc(C(=O)O)cc2)C1=O (centres undefined)	–	–	?	?	·
O=C(O)c1c2c(nc3ccc(S(=O)(=O)N4CCC(C(=O)N5CCCCC5)CC4)cc13)CCCC2	–	–	50.1µM	?	·
COc1ccc(N2CCN(C(=O)c3ccc(CSc4ccccc4)cc3)CC2)cc1	?	?	?	45µM	–
COc1ccccc1C(O)c1nccn1Cc1ccccc1 (centres undefined)	–	–	·	·	·
Cc1cnc(NC(=O)c2cccc(S(=O)(=O)N3CCOCC3)c2)s1	–	–	7.1µM	–	–
N#Cc1ccc(OCCN2CCc3ccccc3C2)cc1	25µM	?	·	·	·
CC1C/C(=C/c2cccn2C)C(=O)/C(=C/c2cccn2C)C1 (centres undefined)	25µM	40µM	?	32µM	·
CCOC(=O)c1c(C2COc3ccccc3O2)csc1N (centres undefined)	?	–	50µM	?	·
Cc1ccc(OCCn2c(=S)[nH]c3c(N)ncnc32)cc1	5µM	?	3.5µM	–	–
COC(=O)Cn1c(CN2CCc3ccccc3C2)nc2c1c(=O)n(C)c(=O)n2C	–	–	50µM	–	–
O=C(Cc1ccccc1)N(Cc1cccnc1)c1nc2c(F)cccc2s1	40µM	–	–	–	·
COC(=O)c1cc(Br)c(=O)n(CCc2ccccc2)c1	–	–	–	–	–
O=C(NCc1ccco1)c1cnn2c1NC(c1ccc(Br)cc1)CC2C(F)(F)F (centres undefined)	?	?	50µM	?	–
CC12CCC(C1)C(C)(C)C2=O (centres undefined)	·	·	–	·	·
COc1ccc(N2CCN(C(=O)CSc3ccccc3)CC2)cc1	–	–	?	79µM	·
COc1ccc(Cc2nnc(SCC(=O)N3CCCCC3)o2)cc1	–	–	70.8µM	–	–
COc1ccccc1C(=O)N1CCC(N2CCN(c3ccccc3OC)CC2)CC1	18µM	?	7.9µM	50µM	–
CCCOc1ccc(CNC(=O)C2CCCN(c3nc4c(C)cc(C)cc4s3)C2)cc1 (centres undefined)	–	–	–	–	·
SMILES	JMJD2A Tudor inh	HP1b chromo inh	G9a inh	BAZ2B inh	L3MBTL1 inh
Cc1ccc(-n2c(CC#N)n[nH]c2=S)c(C)c1	20µM	–	22µM	–	·
Cc1nc2c(C(=O)NCCc3ccccc3)c[nH]n2c(=O)c1Cl	–	–	50.1µM	–	–
C/C(=N\Nc1nc(C)c(C)s1)c1ccc([N+](=O)[O-])cc1	?	?	18µM	35µM	–
CC(C)(C)c1ccc(-c2nc(C#N)c(NCc3ccncc3)o2)cc1	79.4µM	–	20µM	79.4µM	–
O=C1NC(c2ccc(Cl)c([N+](=O)[O-])c2)Nc2ccccc21 (centres undefined)	–	–	?	–	·
CCC(=O)Nc1cccc2cccnc12	–	–	–	–	–
Nn1c(SCc2ccccc2)nc2ccccc21	–	–	–	–	·
CC1(C(=O)NNC(=O)c2ccc(=O)oc2)CC1Br (centres undefined)	–	–	50.1µM	–	–
O=C(CSc1ccccc1C(=O)NCc1ccccc1)NC1CCCCCCC1	89µM	–	10µM	–	–
CCCCn1c(=O)[nH]c2nc3cc(NC(C)=O)ccc3nc2c1=O	–	–	·	?	·
COc1ccc(N=C2C(=O)Nc3c(C)cccc32)cc1	?	–	50µM	?	–
CC1CCc2nc3ccc(S(=O)(=O)N4CCC(C(=O)N5CCCCC5)CC4)cc3c(C(=O)O)c2C1 (centres undefined)	–	–	44.7µM	–	·
O=c1cc(-c2ccccc2)c2c(O)cc(O)cc2o1	–	–	–[0.501 µM]	–	–[2.29 µM]
COC(=O)c1ccc(NC(=O)N2CCC(CN3CCc4ccccc4C3)CC2)cc1	–	–	–	–	·
CCOc1cc(-c2ccc3c(c2)OCO3)cc(=[O+]CC)c2c(C)oc(C)c12	56µM	?	·	·	·
COc1ccc(CNC(=O)Cn2c(=O)cc(-c3ccccc3)c3c(C)nn(C)c32)cc1	–	–	–	–	·
Cc1ccc(-c2nc(Nc3ccc(O)cc3)c3ccccc3n2)cc1	?	–	–	–	·
O=C(CN1C(=O)CCC1=O)Nc1cccc2c1C(=O)NC2=O	–	–	–	–	·
CCc1nnc(N/N=C/c2ccccc2Cl)n1N	89µM	–	–[0.501 µM]	?	–
Cc1ccn2c(=O)nc(SCC(=O)NCCc3ccccc3)nc2c1	–	–	–	–	–
NC(N)=N/N=C/c1ccc2cccc(OCc3ccccc3)c2n1	?	–	–	–	–
c1csc(-c2nnc(N3CCOCC3)c3ccccc23)c1	–[11.4 µM]	–	39.8µM	–	–
CCCCn1c(N)c(N(CC(C)C)C(=O)CN2C(=O)NC3(CCC(C(C)(C)CC)CC3)C2=O)c(=O)[nH]c1=O (centres undefined)	–	–	·	·	·
CCOc1ccccc1Nc1nc(-c2cccc(Cl)c2)c2c(n1)-c1ccccc1OC2	56µM	–	25µM	?	·
O=[N+]([O-])c1cc(F)cc(F)c1Nc1cc(F)cc(F)c1	45µM	?	·	·	·
SMILES	JMJD2A Tudor inh	HP1b chromo inh	G9a inh	BAZ2B inh	L3MBTL1 inh
COC(=O)c1ccc(COc2ccccc2/C=N/Nc2cccc(C(=O)O)c2)cc1	–	–	25µM	–	–
CCc1ccccc1NC(=O)CN(c1cc(C(F)(F)F)ccc1Cl)S(=O)(=O)c1ccccc1	–	?	–	–	·
COc1ccccc1/C=C/CN1CCSCC1	6.31µM	?	31.6µM	56.2µM	–
Cc1ccc(-n2c(O)c(/C=N/Nc3ccc(S(=O)(=O)N4CCOCC4)cc3[N+](=O)[O-])c3ccccc3c2=O)c(C)c1	28µM	4µM	8.9µM	13µM	?
COc1ccc(OCC(=O)Nc2nc3c(s2)CCCC3)cc1	?	–	50µM	?	·
CCOC(=O)/C=C/C(=O)OCc1csc(CC(=O)Nc2ccccc2C)n1	–	–	–	50µM	·
